# Measured values: PubChem BioAssay
# “And” between values parts separate entries of the source, which are not always exact repeats. Equal entries are not always repeated. The source made the active and inactive calls. Unless noted, how the calls were made is not given here.
# Experiments:
# [1] = compounds altering circadian rhythm period length – cell-based, LOPAC library, luminescence reporter (AID 2774); settings: circadian reporter cells, at 7 µM, actives lie on both sides;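 further: values are relative to mean of DMSO wells on each plate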
# [2] = test system: Hepatitis C virus NS3 helicase; assay: blockers of NS3h binding to ssDNA – biochemical, fluorescence polarization, LOPAC1280 library, primary screen (AID 687035; in the data active means inhibition above about 37%); settings: Purified HCV NS3 helicase, Cy5-dT15 ssDNA binding fluorescence polarization; stronger effect = higher value; concentration not given here
# [3] = compounds altering Cy5-DNA-NS3h complex signal – biochemical, LOPAC1280, artefact control for HCV NS3 helicase inhibitor project (AID 687037); settings: Cy5-DNA-NS3h complex fluorescence interference counterscreen
# [4] = viability loss with induced miR-34 in A549 – imaging, A549 dox-inducible miR-34, nuclei and caspase counts, primary screen (AID 1347080;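 active means compounds whose cell count with miR-34 switched on is under 0.7 times the count with it off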); settings: A549 miR-34 inducible, Hoechst nuclei count, 48 h
# [5] = galactose survival enhancers in mitochondrial complex I cybrids – cell-based, galactose medium, ATP luminescence, primary screen (AID 1645843;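 active means z-score of at least 1.8 in each of two replicates, scored against plate mean and spread of sample wells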;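 further: positive z means more ATP and so rescue of galactose-driven cybrid death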); settings: complex I mutant cybrid cells, 72 h, stronger effect = higher value
# [6] = compounds altering viability of human ES cells (AID 493140); settings: human embryonic stem cell survival screen; stronger effect = higher value;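 further: cells exposed to compounds for four days before counting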
# [7] = P. berghei load reduction in hepatocytes – cell-based, HepG2, luciferase luminescence, HepG2 viability, primary screen (AID 624349; in the data active means parasite load remaining mostly below about 12%, no sharp cut-off; inactive means mostly above about 10%;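 further: 100% = mean of DMSO negative control wells on the same plate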); settings: P. berghei liver stage in HepG2, luciferase luminescence, concentration not given here; parasite load remaining: stronger effect = lower value; viability: measured here: HepG2 viability without parasites
# [8] = stronger effect = lower value, cell number ratio, induced over uninduced
# [9] = measured here: relative caspase fold change +Dox/-Dox
# [10] = measured here: total cells with miR-34 induction, stronger effect = lower value
# [11] = measured here: total cells without miR-34 induction
Compound,period change [1],inhibition [2],fluorescence ratio (interference) [3],"fold change [4, 8]","fold change [4, 9]","cell count [4, 10]","cell count [4, 11]",z-score [5],survival [6],parasite load remaining [7],viability [7]
CNc1ncnc2c1ncn2[C@H]1C[C@H](OP(=O)(O)O)[C@@H](COP(=O)(O)O)O1,-0.03 h (inactive),-4% (inactive),1 (inactive),1.08 (inactive),1.03,10600,9840,0.465 (inactive),,,
O=C(O)CCC(=O)N1CCCC1C(=O)O (configuration not stated),-0.225 h (inactive),-2% (inactive),1 (inactive),0.97 (inactive),1.16,9450,9740,0.565 (inactive),,,
NCCC(=O)NCCc1cnc[nH]1,0.085 h (inactive),,,0.903 (inactive),1.35,9030,10000,,7.75 (inactive),133% (inactive) and 73.6% (inactive),94% and 70.5%
N=c1c[n+](N2CCOCC2)[n-]o1,0.03 h (inactive),-1% (inactive) and -5% (inactive),1 (inactive),1 (inactive) and 0.984 (inactive),2.22 and 1.55,10300 and 10500,10300 and 10700,-0.02 (inactive) and 0.005 (inactive),,,
NCCC1CCCC(CCN)N1 (configuration not stated),0.21 h (inactive),-7% (inactive),0.9 (inactive),1.09 (inactive),1.24,10800,9840,0.405 (inactive),,,
CCOC(=O)C12CC1/C(=N/O)c1ccccc1O2 (configuration not stated),-0.125 h (inactive),,,1.06 (inactive),2.7,9720,9140,0.485 (inactive),,,
CCC[C@@H]1C[C@@H](C(=O)N[C@@H]([C@H]2O[C@H](SC)[C@H](O)[C@@H](O)[C@@H]2O)[C@@H](C)O)N(C)C1,,,,0.982 (inactive) and 0.853 (inactive),0.967 and 1.36,11000 and 8020,11200 and 9400,1.21 (inactive),,53.4% (inactive) and 46.6% (inactive),129% and 47.8%
COc1c2c(nc3ccccc13)OC(C(C)(O)CO)C2 (configuration not stated),0.065 h (inactive),,,0.919 (inactive),0.535,8340,9080,,14.3 (inactive),78.4% (inactive),73.1%
N=C(N)c1ccc(OCCCCCOc2ccc(C(=N)N)cc2)cc1 (tested in a mixture with another compound),0.16 h (inactive),-1% (inactive),1 (inactive),1.03 (inactive),0.748,3790,3670,-1.29 (inactive),,,
CC(=O)O[C@H]1CC2(C)[C@@H](C[C@@H](O)[C@H]3[C@@]4(C)CC[C@@H](O)[C@@H](C)[C@@H]4CC[C@@]32C)C1=C(CCC=C(C)C)C(=O)O (some centres not stated),-0.06 h (inactive),-2% (inactive),1 (inactive),0.982 (inactive),1.41,9740,9920,4.71 (active),,,
